Assay [1] is described as follows: Quantitative High-Throughput drug screen in 47 multiple myeloma cell lines against the NCATS MIPE library collection: KMS34_JCRB cell viability assay (AID 1918985). Further: potency means the concentration at half of the fitted maximal effect; nearly all actives have a fitted effect of over 40% in size. The method, boiled down: (§1)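 Readout: median RLU from CellTiter-Glo after 5 min at room temperature. Preceding step was 48 h drug treatment of 500 cells/well at 37 °C, 5% CO2, with DMSO-only and media-only control wells.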

A short description of assay [2]: Quantitative High-Throughput drug screen in 47 multiple myeloma cell lines against the NCATS MIPE library collection: OCIMY7_PLB cell viability assay (AID 1918987). Further: potency means the concentration at half of the fitted maximal effect; nearly all actives have a fitted effect of over 65% in size. In outline:
as §1

Assay [3] in a line: Quantitative High-Throughput drug screen in 47 multiple myeloma cell lines against the NCATS MIPE library collection: OCIMY5_PLB cell viability assay (AID 1918988). Further: potency means the concentration at half of the fitted maximal effect; nearly all actives have a fitted effect of over 65% in size. In outline:
as §1

A short description of assay [4]: Quantitative High-Throughput drug screen in 47 multiple myeloma cell lines against the NCATS MIPE library collection: OPM1_PLB cell viability assay (AID 1918989). Further: potency means the concentration at half of the fitted maximal effect; nearly all actives have a fitted effect of over 40% in size. The method, boiled down:
as §1

Assay [5] can be described thus: Quantitative High-Throughput drug screen in 47 multiple myeloma cell lines against the NCATS MIPE library collection: SKMM1_PLB cell viability assay (AID 1919863). Further: potency means the concentration at half of the fitted maximal effect; nearly all actives have a fitted effect of over 35% in size. Particulars: SKMM1 myeloma viability, CellTiter-Glo ATP, 48 h; viability: stronger effect = lower value. The method, boiled down: as §1
(Cellular ATP, detected with luciferase, serves as a proxy for viable cell number.)

Assay [6] can be described thus: Quantitative High-Throughput drug screen in 47 multiple myeloma cell lines against the NCATS MIPE library collection: U266_ATCC cell viability assay (AID 1919864). Further: potency means the concentration at half of the fitted maximal effect; nearly all actives have a fitted effect of over 35% in size. The method, boiled down: as §1
The nature of assay [7]: Quantitative High-Throughput drug screen in 47 multiple myeloma cell lines against the NCATS MIPE library collection: XG6_PLB cell viability assay (AID 1919865). Further: potency means the concentration at half of the fitted maximal effect; nearly all actives have a fitted effect of over 40% in size. The method, boiled down: as §1
The nature of assay [8]: Quantitative High-Throughput drug screen in 47 multiple myeloma cell lines against the NCATS MIPE library collection: XG1_PLB cell viability assay (AID 1919866). Further: potency means the concentration at half of the fitted maximal effect; nearly all actives have a fitted effect of over 35% in size. The method, boiled down:
as §1

Assay [9] in a line: Quantitative High-Throughput drug screen in 47 multiple myeloma cell lines against the NCATS MIPE library collection: VP6_DJ cell viability assay (AID 1919867). Further: potency means the concentration at half of the fitted maximal effect; nearly all actives have a fitted effect of over 40% in size. In outline:
as §1

Assay [10] is described as follows: Quantitative High-Throughput drug screen in 47 multiple myeloma cell lines against the NCATS MIPE library collection: UTMC2_PLB cell viability assay (AID 1919868). Further: potency means the concentration at half of the fitted maximal effect; nearly all actives have a fitted effect of over 55% in size. Particulars: CellTiter-Glo ATP luminescence, 48 h; viability (% of DMSO control): at 45.8 µM (top of the series) unless noted. In outline: as §1
Assay [11] in a line: Quantitative High-Throughput drug screen in 47 multiple myeloma cell lines against the NCATS MIPE library collection: PE2_PLB cell viability assay (AID 1919869). Further: potency means the concentration at half of the fitted maximal effect; nearly all actives have a fitted effect of over 35% in size. The method, boiled down: as §1
Assay [12] is described as follows: Quantitative High-Throughput drug screen in 47 multiple myeloma cell lines against the NCATS MIPE library collection: PCM6_Riken cell viability assay (AID 1919870). Further: potency means the concentration at half of the fitted maximal effect; nearly all actives have a fitted effect of over 30% in size. In outline: as §1
Assay [13] in a line: Quantitative High-Throughput drug screen in 47 multiple myeloma cell lines against the NCATS MIPE library collection: RPMI8226_ATCC cell viability assay (AID 1919871). Further: potency means the concentration at half of the fitted maximal effect; nearly all actives have a fitted effect of over 30% in size. In outline: as §1
Assay [14] in a line: Quantitative High-Throughput drug screen in 47 multiple myeloma cell lines against the NCATS MIPE library collection: OPM2_DSMZ cell viability assay (AID 1919872). Further: potency means the concentration at half of the fitted maximal effect; nearly all actives have a fitted effect of over 30% in size. The method, boiled down:
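CellTiter-Glo ATP luminescence gave viability after 48 h compound treatment at 37C of 500 multiple myeloma cells per well. Normalisation used DMSO-only wells as 100% and media-only wells as 0% viability; primary qHTS of approved and investigational drugs.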

Assay [15] can be described thus: Quantitative High-Throughput drug screen in 47 multiple myeloma cell lines against the NCATS MIPE library collection: KMS11_JCRBsus cell viability assay (AID 1919873). Further: potency means the concentration at half of the fitted maximal effect; nearly all actives have a fitted effect of over 50% in size. The method, boiled down:
as §1

Assay [16] is described as follows: Quantitative High-Throughput drug screen in 47 multiple myeloma cell lines against the NCATS MIPE library collection: KMS28BM_JCRB cell viability assay (AID 1919874). In outline:
as §1

A short description of assay [17]: qHTS drug screen for cell cycle checkpoint inhibitors in PARPi-resistant BRCA-mutant ovarian cancer cell lines. (AID 1963452; calls by dose curve). Particulars: PEO1/OlaR viability, CellTiter-Glo luminescence, 96 h, stronger effect = lower value. In outline:
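PEO1, PEO4 and PEO1/OlaR ovarian cancer cells, 600 per well, exposed 96 h at 37C to a dilution series. Viability read by CellTiter-Glo luminescence, normalized to DMSO and empty wells; activity summarized as Z-AUC.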

The nature of assay [18]: qHTS for identification of novel therapeutic agents for treatment of microphthalmiaassociated transcription factor (MiT) renal cell carcinoma (RCC) (AID 1963991; calls by dose curve; further: potency means the concentration at half of the fitted maximal effect). Particulars: CellTiter-Glo, 48 h; for Potency: active = Z-AUC below -0.8 in all three lines; for z-score: stronger effect = lower value. In outline: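 Three TFE3-fusion RCC lines (UOK109, UOK124, UOK145), 500 cells/well in complete medium, were treated with MIPE 4.0 compounds for 48 hours at 37 C. Viability was by CellTiter-Glo luminescence, normalized to DMSO (100%) and empty wells (0%); curves fitted over 11 concentrations.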
For orientation: Quantitative high-throughput screening tests each substance at several concentrations.

Where [19] appears, read: measured here: PEO1 parental Z-AUC.
Where [20] appears, read: TFE3-RCC UOK109 viability, measured here: UOK109 Z-AUC.
Where [21] appears, read: TFE3-RCC viability, measured here: UOK124 Z-AUC.
Where [22] appears, read: TFE3-RCC viability, measured here: UOK145 Z-AUC.

Records with an inconclusive call do not appear. Activity calls are given as the source filed them. Unless noted, the call rests on the fitted dose curve; in most records, active means well fitted cell-killing curve with a large enough effect; inconclusive means small, poorly fitted or top-dose-only effect, or effect the other way; inactive means no such curve, though single readings can be large or run the other way.

For `O=C(Nc1ncc(-c2cc(C(F)F)nn2-c2c(Cl)cccc2Cl)s1)C1CC1`, the Potency is 264 nM (active) in [1]; 166 nM (active) in assay [2]; 296 nM (active) in assay [3]; 418 nM (active) in assay [4]; 332 nM (active) in [5]; 2960 nM (active) in assay [6]. The Potency in [7] is 187 nM (active); in [8], 105 nM (active); in assay [9], 418 nM (active); in assay [10], 526 nM (active); in [11], 590 nM (active); in assay [12], 662 nM (active). The Potency in assay [13] is 1660 nM (active); in [14] it was 1050 nM (active); in assay [15] it was 187 nM (active); in assay [16], 296 nM (active); in [18] (TFE3-RCC UOK109 viability), 935 nM (active). The Z-AUC was -1.34 (inactive) in assay [17], -1.49 in assay [17] (setting [19]) and -1.31 in [17] (measured here: PEO4 Z-AUC). In addition, the z-score was -1.06 in [18] (setting [20]), -1.43 in [18] (setting [21]) and -1.27 in [18] (setting [22]).
In the case of `CN(C)Cc1c(C(=O)NCCOc2ccc(C(=O)NO)cc2)oc2ccccc12`, the Potency is 526 nM (active) in assay [1]; 590 nM (active) in assay [2]; 469 nM (active) in [3]; 469 nM (active) in assay [4]; 1050 nM (active) in [5]; 1180 nM (active) in [6]. Also, the Potency is 2960 nM (active) in assay [7]; 1050 nM (active) in assay [8]; 148 nM (active) in assay [9]; 418 nM (active) in assay [10]; 2350 nM (active) in [11]; 935 nM (active) in assay [12]. The Potency was 1050 nM (active) in assay [14], 662 nM (active) in assay [15] and 418 nM (active) in [16]. In addition, the Z-AUC was -0.744 (inactive) in [17], -1.25 in assay [17] (setting [19]) and -1.26 in [17] (measured here: PEO4 Z-AUC).
On to `Cc1c(CN2CCN(S(C)(=O)=O)CC2)sc2c(N3CCOCC3)nc(-c3cnc(N)nc3)nc12`, for which the Potency in assay [1] is 37.2 nM (active); in assay [2], 132 nM (active); in assay [3], 52.6 nM (active); in [4], 66.2 nM (active); in assay [5], 83.3 nM (active); in [6], 118 nM (active). For the same molecule, the Potency was 66.2 nM (active) in [7]; 46.9 nM (active) in [8]; 23.5 nM (active) in [9]; 26.4 nM (active) in [10]; 37.2 nM (active) in assay [11]; 418 nM (active) in assay [12]. Besides, the Potency is 16.6 nM (active) in [13], 105 nM (active) in assay [14], 13.2 nM (active) in assay [16] and 83.3 nM (active) in [18] (TFE3-RCC UOK109 viability). Also, the Z-AUC in [17] is 0.0284 (inactive); in assay [17] (setting [19]) it was 0.564; in assay [17] (measured here: PEO4 Z-AUC), 0.402. The z-score in [18] (setting [20]) was -2.2; in [18] (setting [21]) it was -2.43; in [18] (setting [22]), -2.46.
Consider `Cc1cc(Nc2cc(N3CCN(C)CC3)nc(C=Cc3ccccc3)n2)n[nH]1`, for which the Potency in assay [1] was 5400 nM (active); in assay [2], 605 nM (active); in [3] it was 4810 nM (active); in [4], 3820 nM (active); in [5], 42900 nM (active); in assay [6] it was 38200 nM (active). The Potency in assay [7] is 9590 nM (active); in assay [8], 4810 nM (active); in [9], 15200 nM (active); in assay [10], 1910 nM (active); in [11], 13600 nM (active); in [12] it was 30300 nM (active). Further, the Potency was 13600 nM (active) in assay [13], 8550 nM (active) in assay [14], 1210 nM (active) in assay [15] and 13600 nM (active) in [16].

(Values after PubChem BioAssay (NCATS).)
